Measured values reported in PubChem BioAssay (NCI).
The panel holds about 83,000 compounds, 20% with a hit somewhere; the sample as a whole holds those more often.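 Each cell line was grown in a 96-well plate and treated with one concentration of compound for 48 hours. Values below 10 were considered active.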 Unmarked numbers belong to inactive results. Calls of active or inactive are those of the source.

Tests used:
Experiment in all cases: NCI-60 one-dose screen, 48 h (100 = growth as untreated, 0 = no growth, -100 = all killed)
Settings in all cases: 10 µM unless noted
[1] = test system: T-47D breast
[2] = test system: BT-549 breast
[3] = test system: MDA-MB-435 melanoma
[4] = test system: SW-620 colon
[5] = test system: MCF7 breast
[6] = test system: HCT-116 colon
[7] = test system: HCC-2998 colon
[8] = test system: KM12 colon

Compound | growth [1] | growth [2] | growth [3] | growth [4] | growth [5] | growth [6] | growth [7] | growth [8]
C=C1C(=O)O[C@H]2[C@H]1CC/C(COC(=O)c1ccc(C#N)cc1)=C\CC[C@@]1(C)O[C@@H]21 | -16.2% (active) | 29.7% | 24% | -27.7% (active) | 0.298% (active) | -60.3% (active) | 91.1% | 84.8%
O=c1[nH]ccc2nc(N3CCC(O)CC3)nc(Nc3cccc(C(F)(F)F)c3)c12 | 61.6% | 16.5% | 7.33% (active) | 48.9% | 22.4% | 42% | 83.8% | 23%
COc1cc(/C=C/C(=O)N2CCC=CC2=O)cc(OC)c1OC | 25.6% | 58.3% | 57.2% | 29.3% | 15.3% | 6.96% (active) | 100% | 66.6%
C=C1C(=O)O[C@H]2[C@H]1CC/C(COC(=O)c1ccccc1)=C\CC[C@@]1(C)O[C@@H]21 | -18.7% (active) | -13.7% (active) | -3.73% (active) | -55.4% (active) | -30.7% (active) | -86.6% (active) | 83.9% | 65.6%
Nc1nc2ccc(CNc3ccc(C(=O)NC(CC(=O)O)C(=O)O)cc3)cc2c(=O)[nH]1 (stereo not drawn) | 84.7% | 74.3% | 40.4% | 31.8% | 27.2% | 16.8% | 45.1% | 29.8%
CC(=O)Cc1cccnc1 | 96.2% | 92.4% | 110% | 97.1% | 101% | 81.6% | 108% | 105%
O=c1c2ccccc2sc2c(NCCCNCCO)nc3ccccc3c12 | 65.9% | 72.3% | 5.01% (active) | -62.4% (active) | -72.9% (active) | -57.5% (active) | -49.2% (active) | 6.31% (active)
Cc1ncc(CO)c(C(=O)O)c1O | 78.4% | 86.6% | 106% | 108% | 98.9% | 78% | 95.3% | 101%
Cc1cn(C2CC(N=[N+]=[N-])C(COP(=O)(O)OP(=O)(O)OP(=O)(O)O)O2)c(=O)[nH]c1=O (stereo not drawn) | 111% | 115% | 107% | 109% | 104% | 94.1% | 97.6% | 108%
COc1ccc(Cn2cc(COc3ccc4c5ccnc(C)c5n(CCCc5ccccc5)c4c3)nn2)cc1 | 61.8% | 67.5% | 63.2% | 65.5% | 47.7% | 51.5% | 83% | 59.7%
COc1ccccc1NC(=O)COc1ccc(/C=C2/Oc3cc4occc4c(OC)c3C2=O)cc1OC | 86.4% | 93% | 107% | 111% | 99.4% | 102% | 106% | 97.8%
NC(CCCC(N)C(=O)c1ccccc1)C(=O)O (stereo not drawn) | 89.9% | 104% | 105% | 110% | 91.2% | 99.2% | 103% | 101%
O=C1c2ccccc2C(=O)c2c(NCCN=Cc3c(O)ccc4ccccc34)cccc21 | 75% | 106% | 96% | 79.3% | 72.6% | 45.5% | 95.7% | 89%
O=C1C(Cl)=C(Nc2ccccc2)C(=O)C(Cl)=C1Nc1ccccc1 | 98.4% | 112% | 104% | 107% | 105% | 112% | 116% | 116%
Nc1ncc(-c2ccc3ncnc(Nc4ccc(F)c(Cl)c4)c3c2)cn1 | 26% | 22.5% | 84% | 66.4% | 27.1% | 21% | 83.9% | 66.1%
C=C1C(=O)O[C@H]2[C@H]1CC/C(COC(=O)c1cccc3ccccc13)=C\CC[C@@]1(C)O[C@@H]21 | -60% (active) | -45.1% (active) | -54.2% (active) | -52.8% (active) | -42.9% (active) | -93.8% (active) | 62.7% | 19.9%

Compound | growth [1] | growth [2] | growth [3] | growth [4] | growth [5] | growth [6] | growth [7] | growth [8]
COc1ccc2c(c1)nnc1c3cccnc3[nH]c21 | 6.14% (active) | 4.75% (active) | 13.8% | -12.5% (active) | -43.5% (active) | -74% (active) | 40.6% | 30%
O=S(=O)(CCN1CCOCC1)Nc1cc(-c2ccc3ncnc(Nc4ccc(F)c(Cl)c4)c3c2)cnc1Cl | -32.6% (active) | -9.24% (active) | 6.92% (active) | 30.4% | 13.6% | 18.9% | 17.4% | 20.8%
O=C(Nc1ccc(-n2ccc3c(NC(=O)c4ccccc4)nccc32)cc1)Nc1ccc(Cl)c(Cl)c1 | 20.7% | 40.3% | -58.9% (active) | -64.6% (active) | -91.9% (active) | -94.5% (active) | -57.6% (active) | -49.1% (active)
O=C(COc1ccc(Cl)cc1Cl)N1N=C(c2ccc(Cl)cc2Cl)CC1(O)c1cc(F)c(Cl)cc1Cl (stereo not drawn) | 98.8% | 111% | 107% | 116% | 95.6% | 95% | 124% | 117%
O=C1CN(CCN2CC(=O)NC(=O)C2)CC(=O)N1 | 99.2% | 96.6% | 90.4% | 118% | 104% | 93.6% | 112% | 99.5%
NCC(=O)NS(=O)(=O)OC[C@H]1O[C@@H](n2cnc3c(N)ncnc32)[C@H](O)[C@@H]1O | 7.66% (active) | 21.1% | -49.8% (active) | 3.71% (active) | 8.27% (active) | 6.57% (active) | 41.4% | 0.735% (active)
NS(=O)(=O)c1ccc(-n2nc(-c3ccc(Cl)cc3)ccc2=O)cc1 | 95.2% | 92.9% | 43.5% | 93.1% | 86.2% | 99.6% | 102% | 69.7%
CCCN1C(=O)CSC1=Nc1ccc2cc3ccc(N=C4SCC(=O)N4CCC)cc3nc2c1 | 12.1% | 41.7% | 40.5% | 70.3% | 16.8% | 37% | 64.2% | 36.7%
Nc1ncnc2c1ncn2C1OC(COC(c2ccccc2)(c2ccccc2)c2ccccc2)C(O)C1O (stereo not drawn) | 103% | 94% | 99.6% | 98% | 94.2% | 92.4% | 78.9% | 99.2%
CC(NCCC(c1ccccc1)c1ccccc1)c1ccccc1 (stereo not drawn) | 109% | 83.1% | 27% | 36.7% | 74.8% | 42.8% | -31.1% (active) | 41.5%
NC(CSC(c1ccccc1)(c1ccccc1)c1ccc(F)cc1)C(=O)O (stereo not drawn) | 30.4% | 28.7% | -47.1% (active) | 30.1% | 11.7% | -7.69% (active) | 4.55% (active) | 5.24% (active)
N#CC1=C(N)Oc2c(ccc3ccccc23)C1c1cc(=O)oc2ccc(Cl)cc12 (stereo not drawn) | 47.7% | 49% | -43.2% (active) | 29.6% | 19.7% | 12.7% | 36.6% | 21.5%
CCCCn1c(-c2cccc(OC)c2)nc2cc(OC)c(OC)cc2c1=O | 91.6% | 283% | 115% | 102% | 97.9% | 89.3% | 103% | 108%
COC(=O)CCCNS(=O)(=O)c1cc(C(=O)Nc2ccc(NC(=O)c3cc(S(=O)(=O)NCCCC(=O)OC)c(O)c(O)c3O)cc2)c(O)c(O)c1O | 97.2% | 99.4% | 1.35% (active) | 95.8% | 73.7% | 76.9% | 93.4% | 96%
CCc1cccc(-c2ccccc2)c1 | 110% | 97.1% | 109% | 99.8% | 105% | 98.8% | 110% | 102%
